Mtb FBA inh = inhibitors of M. tuberculosis fructose-bisphosphate aldolase | purified M. tuberculosis FBA, fluorescence read-out | AID 588726 | hit rate 2.3% among 360,000 | inhibition, % at 1 µM | P9WQA3; in the data active = inhibition above about 27%;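 also: 0% = vehicle and 100% = reference inhibitor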
Target sequence (P9WQA3 whole entry, looked up): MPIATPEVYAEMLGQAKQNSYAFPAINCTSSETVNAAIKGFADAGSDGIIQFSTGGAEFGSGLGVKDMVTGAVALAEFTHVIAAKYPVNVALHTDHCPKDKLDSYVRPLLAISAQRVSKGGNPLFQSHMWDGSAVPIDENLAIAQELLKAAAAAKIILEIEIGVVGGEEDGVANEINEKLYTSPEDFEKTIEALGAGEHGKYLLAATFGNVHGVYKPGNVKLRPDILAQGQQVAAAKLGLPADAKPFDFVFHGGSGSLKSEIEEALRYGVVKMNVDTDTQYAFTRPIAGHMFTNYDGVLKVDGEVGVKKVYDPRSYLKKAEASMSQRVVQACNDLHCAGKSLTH
CCHF vOTU inh = CCHFV vOTU protease inhibition. Pep-AMC fluorescence. inhibition, % at 11.5 µM. hit rate 0.55% among 370,000. AID 651958; also: 0% = vehicle wells with enzyme and 100% = no enzyme wells
RecA splice inh = blocks M. tuberculosis RecA intein splicing | P9WHJ3 | cell-free RecA intein splicing, fluorescence | inhibition, % (no concentration beside the values) | hit rate 0.75% among 290,000 | AID 2221; in the data active = inhibition above about 30%;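 also: 0% = vehicle wells and 100% = reference inhibitor control wells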
GDH-TPI inh = GDH-TPI coupled enzyme inhibition counter-screen; GDH-TPI coupled enzyme counterscreen, NADH absorbance; AID 588335; hit rate 1.2% among 360,000; inhibition, % at 4.8 µM;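 also: 0% = DMSO wells and 100% = wells lacking the enzyme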
Numbers without * were called inactive; i = inactive; / = not tested or not shown; + = active, no number. An excerpt weighted towards active compounds, which were near 4.2% of everything screened. Rule as the data show it, unless noted: active = inhibition above about 30%; inactive = the rest.

SMILES	Mtb FBA inh	CCHF vOTU inh	RecA splice inh	GDH-TPI inh
Cc1cccn2c(=O)c3cc(C(=O)NC4CCCCC4C)n(C)c3nc12 (centres undefined)	13	-12	-13	0
Cc1ccc(N(CC(=O)NC2CCCCC2)S(=O)(=O)c2c(C)noc2C)cc1	3	16	-1	5
Cc1noc(/C=C/N(C)C)c1S(=O)(=O)N1CCCC(C(=O)NCc2ccccc2Cl)C1 (centres undefined)	-1	-3	/	32*
CC(=O)N(c1ccccc1C)C1CCCC1	-3	-14	-1	-6
CC(N=Cc1c(O)n(C2CC2)c(=S)[nH]c1=O)c1ccccc1 (centres undefined)	-3	7	1	35*
Cc1ccc(N(C(=O)c2snc(C(N)=O)c2N)C(C(=O)NCC2CCCO2)c2ccc(C)o2)c(C)c1 (centres undefined)	23	-10	-9	4
CC(CC(=O)Nc1ccc2c(c1)c(=O)n(C)n2-c1ccccc1F)c1ccccc1 (centres undefined)	139*	-51	/	11
CCCCS/C(N)=N/N=C/c1cc(C)ccc1O	2	9	-8	41*
Cc1ccccc1N=CC1=C(O)c2ccccc2C1=O	-4	14	-1	46*
O=C(N/N=C/c1ccncc1)c1cnccn1	6	9	1	4
CC(C)N(C(=O)COC(=O)c1ccc(O)cc1)C(C)C	-1	-2	-1	4
COc1ccccc1C(=O)NCC(=O)N=Nc1c(O)n(C(C)C)c2ccccc12	1	7	2	31*
Cc1ccc(C(C[N+](=O)[O-])c2c(-c3ccccc3O)[nH][nH]c2=O)cc1 (centres undefined)	2	-1	53*	2
O=c1[nH]cnc2nc(-c3ccc(N(CCCl)CCCl)cc3)[nH]c12	/	-332	/	47*
COc1ccccc1C(=O)Oc1ccc2ccc(=O)oc2c1	117*	-204	-87	16
N#C/C(=C/c1cn(-c2ccccc2)nc1-c1cccc(S(=O)(=O)N2CCCC2)c1)C(=O)NCc1ccco1	0	3	10	31*
N=c1c(C(=O)NCC2CCCO2)cc2c(=O)n3ccccc3nc2n1Cc1cccnc1 (centres undefined)	+	-249	i	16
CNc1nc(N)c([N+](=O)[O-])c(Nc2ccccc2OC)n1	6	13	-1	32*
CC1(NC(=O)CCNC(=O)c2ccc(C(C)(C)C)cc2)CCS(=O)(=O)C1 (centres undefined)	3	-7	/	6
CC(NC(=O)Cc1ccc(Br)cc1)c1ccccc1 (centres undefined)	3	0	2	7
COc1ccc(/C=N/NC(=S)Nc2cccc(C(=O)O)c2)cc1OC	7	12	0	50*
CN(Cc1ccccc1)c1nc(N)c([N+](=O)[O-])c(NCc2ccccc2)n1	-1	-7	0	31*
C=CCn1c(=N)c(C(=O)NCCCOC)cc2c(=O)n3ccccc3nc21	+	-272	-373	12
N#Cc1nc(-c2cccc(Cl)c2)oc1NCc1cccnc1	141*	-58	2	13
CCOC(=O)[C@]12CCCC=C1N(CCCOC)C(=O)[C@@H]2CC(=O)N1CCN(C(=O)c2ccco2)CC1	/	1	/	/
SMILES	Mtb FBA inh	CCHF vOTU inh	RecA splice inh	GDH-TPI inh
Fc1cccc(/C=N/Nc2ccccn2)c1	-3	17	1	49*
COc1ccc(-c2cnc3ncnn3c2N)cc1	0	7	-2	7
CCOP(=O)(OCC)c1nc(/C=C/c2ccccc2)oc1NCc1ccc(OC)cc1	+	-290	-14	18
O=C(NNC(=O)c1ccc(Oc2ccc(C3SCCS3)cc2)o1)c1ccc(Cl)cc1	1	-6	-2	-1
CNc1ccc(-c2cccc(CO)c2)cn1	171*	-125	/	7
Cc1ccc(NC(=O)CSCC(=O)N(CCC(C)C)c2c(N)n(Cc3ccccc3)c(=O)[nH]c2=O)cc1	0	0	/	5
CCCN(CC(=O)Nc1ccc(F)c(F)c1F)C(=O)c1ccc(N2CCCC2=O)cc1	4	6	/	9
CCN1C(=O)C(=O)N(CC(=O)N2CCN(c3ccccc3)CC2)C1=O	0	-9	-1	7
Cc1ccc2c(CC(=O)Nc3ccc(F)c(S(=O)(=O)N4CCOCC4)c3)coc2c1	-4	-10	/	4
c1ccc2c(c1)[nH]c1c(N3CCCC3)ncnc12	3	12	-2	14
CC1COc2c(N3CCN(C)CC3)c(F)cc3c(=O)c(C(=O)O)cn1c23 (centres undefined)	97*	-71	-2	25
O=C(c1c[nH]c(C(=O)C(Cl)(Cl)Cl)c1)c1ccc(F)cc1F	-2	-13	34*	-4
C=CCn1c(O)c(N=NC(=S)Nc2cccc(OC)c2)c2ccccc21	-10	-4	14	35*
COc1ccc2c(c1)c1ncn(CCCN3CCOCC3)c(=O)c1n2C	170*	-137	3	9
O=C(Nc1ccc(F)cc1)C(=O)c1c(O)[nH]c2ccc([N+](=O)[O-])cc12	3	/	0	38*
Cc1ccc(S(=O)(=O)N2CCN(C(=O)CN3CCN(c4ccc(O)cc4)CC3)CC2)cc1	4	9	/	7
COc1ccc(-c2nc(C#N)c(NCC3CCCO3)o2)cc1 (centres undefined)	177*	-55	/	16
CC(C)(C)n1nnnc1C(c1ccc(F)cc1)N(Cc1ccc(F)cc1)Cc1ccco1 (centres undefined)	-1	-1	8	-8
Cc1ccc(S(=O)(=O)/N=C2\C=C(Nc3ccc(O)cc3)C(=O)c3ccccc32)cc1	-4	/	/	5
CCCCOCCCNC(=O)C[C@H]1C[C@@]2(C(=O)OC)C(=C[C@H](C3CCCC3)O[C@@H]2C)N(Cc2cccc3ccccc23)C1=O	/	26	/	/
C=CCOc1ccccc1CN1CCC(n2nccc2NC(=O)c2ccccc2)CC1	-2	11	3	-3
CCN(CC)C(=O)c1ccc2sc([C@@H]3O[C@H](CO)[C@H](O)[C@H](O)[C@H]3O)nc2c1	3	-9	/	17
O=S1(=O)N=C(Nc2nc3c(s2)CCCC3)c2ccccc21	1	8	/	36*
COc1ccc(OC)c(CCNC(=O)c2cccc(NC3=NC4CS(=O)(=O)CC4S3)c2)c1 (centres undefined)	0	1	-1	-4
COc1cccc(CNC(=S)Nc2ccc3c(c2)c(=O)n(C)n3Cc2csc(C)n2)c1	18	-44	/	5
SMILES	Mtb FBA inh	CCHF vOTU inh	RecA splice inh	GDH-TPI inh
CCN(CC)S(=O)(=O)c1ccc(OC)c(NC(=O)/C=C/c2ccco2)c1	-2	4	1	35*
O=C(CCl)NCc1c(Cl)cccc1-n1cccc1	1	10	46*	7
O=C1CCCC2=C1C(c1ccncc1)Nc1ccccc1N2 (centres undefined)	9	6	2	24
COCc1[nH]nc2c1C(c1cccc(OC)c1)C(C#N)=C(N)O2 (centres undefined)	4	-4	57*	13
Cc1cc2nn(-c3ccccc3)nc2cc1NC(=O)c1cccs1	-3	-2	3	28
COc1cccc(NC(=O)c2ccc(-n3cnnn3)cc2)c1	-1	0	3	-5
O=C(Nc1ccc(F)cc1)C(c1ccccc1)N1CCN(S(=O)(=O)c2ccc3ccccc3c2)CC1 (centres undefined)	30*	1	-2	12
Nc1[nH]c(=O)[nH]c(=O)c1N=Cc1ccccc1	43*	/	/	7
Cc1cc(N2CCN(c3ccccc3)CC2)nc(-c2ccccc2O)n1	7	-7	/	7
COc1ccc(-c2csc(NC(=O)c3ccccc3F)n2)cc1	-1	-9	4	-6
Nc1ccc(S(=O)(=O)c2cc(O)c3ccccc3c2O)cc1	-3	71*	/	11
CC(C)(C)NC(=O)C(c1ccc(C#N)cc1)n1c(=O)c(-c2ccco2)nc2ccccc21 (centres undefined)	/	11	/	/
COc1cc(CC(=O)OCc2ccccc2F)cc(OC)c1OC	1	1	0	-4
COC(=O)c1sc(-c2ccc(Cl)cc2)cc1NC(=O)COCC(=O)O	14	5	1	35*

Screening data: PubChem, several laboratories
